In the supplement of paper PMC10849652:
The full data set covers some 8,800 targets. This sample favours those with a hit. About 0.5% of all pairs of compound and target were hits.

Tests used:
Assay in all cases: log2 fold change, soluble protein after heating vs DMSO (PISA); higher = thermal stabilisation; K562 lysate, 10 uM; active = over 0.2 and 3.5 SD of the protein, either way, in both replicates (recomputed)
lapatinib = compound: CS(=O)(=O)CCNCc1ccc(-c2ccc3ncnc(Nc4ccc(OCc5cccc(F)c5)c(Cl)c4)c3c2)o1 [lapatinib]
In short: (§1)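 Following dounce homogenisation of K562 pellets in PBS pH 7.4 with 1 mM MgCl2, crude extract at 1 mg/mL protein was incubated for 30 min with 10 μM compound. Aliquots were then heated for 3 min over 48°C-58°C and pooled, NP-40 was added to 0.5% at 4°C, and soluble protein was recovered as the supernatant at 21,000xg for 90 min. Channel-sum-equalised TMTpro 16plex LC-MS/MS quantified this protein. Each value, from duplicates, is a log-two fold change in thermal stability relative to solvent controls.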

pictilisib = compound: CS(=O)(=O)N1CCN(Cc2cc3nc(-c4cccc5[nH]ncc45)nc(N4CCOCC4)c3s2)CC1 [pictilisib]
In short: as §1

crizotinib = compound: C[C@@H](Oc1cc(-c2cnn(C3CCNCC3)c2)cnc1N)c1c(Cl)ccc(F)c1Cl [crizotinib]
In short: as §1

[1] = compound: C[C@H](C1=CC=C(C=C1)C(=O)NC2=C3C=CNC3=NC=C2)N
In short: as §1

duvelisib = compound: C[C@H](Nc1ncnc2nc[nH]c12)c1cc2cccc(Cl)c2c(=O)n1-c1ccccc1 [duvelisib]
In short: as §1

gandotinib = compound: Cc1cc(Nc2cc(CN3CCOCC3)c3nc(C)c(Cc4ccc(Cl)cc4F)n3n2)n[nH]1 [gandotinib]
In short: as §1

tozasertib = compound: Cc1cc(Nc2cc(N3CCN(C)CC3)nc(Sc3ccc(NC(=O)C4CC4)cc3)n2)n[nH]1 [tozasertib]
In short: as §1

doramapimod = compound: Cc1ccc(-n2nc(C(C)(C)C)cc2NC(=O)Nc2ccc(OCCN3CCOCC3)c3ccccc23)cc1 [doramapimod]
In short: as §1

bafetinib = compound: Cc1ccc(NC(=O)c2ccc(CN3CC[C@H](N(C)C)C3)c(C(F)(F)F)c2)cc1Nc1nccc(-c2cncnc2)n1 [bafetinib]
In short: as §1

[2] = compound: Cc1cccc(CC(=O)N2CCc3c2ccc(-c2cn(C)c4ncnc(N)c24)c3F)n1
In short: as §1

nilotinib = compound: Cc1cn(-c2cc(NC(=O)c3ccc(C)c(Nc4nccc(-c5cccnc5)n4)c3)cc(C(F)(F)F)c2)cn1 [nilotinib]
In short: as §1

[3] = compound: Cc1nc(Nc2n[nH]c3c2CN(C(=O)N[C@H](CN(C)C)c2ccccc2)C3(C)C)c2sccc2n1
In short: as §1

dasatinib = compound: Cc1nc(Nc2ncc(C(=O)Nc3c(C)cccc3Cl)s2)cc(N2CCN(CCO)CC2)n1 [dasatinib]
In short: as §1

[4] = compound: Cc1ncc(-c2ccnc(Nc3ccc(S(C)(=O)=O)cc3)n2)n1C(C)C
In short: as §1

[5] = compound: Cn1cc(-c2ccc3c(c2)CCN3C(=O)Cc2cccc(C(F)(F)F)c2)c2c(N)ncnc21
In short: as §1

quisinostat = compound: Cn1cc(CNCC2CCN(c3ncc(C(=O)NO)cn3)CC2)c2ccccc21 [quisinostat]
In short: as §1

tipifarnib = compound: Cn1cncc1[C@@](N)(c1ccc(Cl)cc1)c1ccc2c(c1)c(-c1cccc(Cl)c1)cc(=O)n2C [tipifarnib]
In short: as §1

[6] = compound: NC(=O)Nc1cc(-c2cccc(F)c2)sc1C(=O)N[C@H]1CCCNC1
In short: as §1

[7] = compound: NC(=O)c1cnc(N[C@@H]2CCCC[C@@H]2N)nc1Nc1cccc(-n2nccn2)c1
In short: as §1

[8] = compound: NC1(c2ccc(-c3nc4ccn5c(=O)[nH]nc5c4cc3-c3ccccc3)cc2)CCC1
In short: as §1

Measured: log2 fold change

CSDE1 isoform 4 (UniProt O75534)
UniProt O75534, sequence (O75534 whole entry, looked up): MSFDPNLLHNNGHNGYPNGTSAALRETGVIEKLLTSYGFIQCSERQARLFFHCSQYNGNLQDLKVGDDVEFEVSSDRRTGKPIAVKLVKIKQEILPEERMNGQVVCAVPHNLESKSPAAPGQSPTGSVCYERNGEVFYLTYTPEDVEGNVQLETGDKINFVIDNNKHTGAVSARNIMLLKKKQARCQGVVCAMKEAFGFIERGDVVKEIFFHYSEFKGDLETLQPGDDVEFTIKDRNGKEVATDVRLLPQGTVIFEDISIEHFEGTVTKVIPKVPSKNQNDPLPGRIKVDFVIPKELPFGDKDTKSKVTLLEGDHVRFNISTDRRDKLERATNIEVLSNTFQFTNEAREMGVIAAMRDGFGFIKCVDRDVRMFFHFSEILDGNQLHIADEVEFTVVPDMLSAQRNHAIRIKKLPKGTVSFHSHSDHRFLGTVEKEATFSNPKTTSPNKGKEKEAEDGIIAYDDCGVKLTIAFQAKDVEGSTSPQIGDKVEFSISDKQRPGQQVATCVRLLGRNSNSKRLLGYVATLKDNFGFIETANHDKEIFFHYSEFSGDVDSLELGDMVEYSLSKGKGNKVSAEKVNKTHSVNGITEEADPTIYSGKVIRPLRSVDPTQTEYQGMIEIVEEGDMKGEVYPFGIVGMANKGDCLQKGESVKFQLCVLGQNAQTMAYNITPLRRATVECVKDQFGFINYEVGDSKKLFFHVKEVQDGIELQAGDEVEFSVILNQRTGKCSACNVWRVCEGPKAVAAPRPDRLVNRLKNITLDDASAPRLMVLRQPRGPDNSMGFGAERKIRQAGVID
inactive: lapatinib 0.001 | pictilisib -0.004 | crizotinib -0.006 | [1] 0.041 | duvelisib -0.015 | gandotinib -0.095 | tozasertib 0.003 | doramapimod 0.005 | bafetinib -0.021 | [2] -0.017 | nilotinib 0.01 | [3] -0.018 | dasatinib -0.012 | [4] 0.001 | [5] 0.048 | quisinostat 0.014 | tipifarnib 0.012 | [6] 0.041 | [7] -0.009 | [8] -0.016

DENND6A (UniProt Q8IWF6)
UniProt Q8IWF6, sequence (Q8IWF6 whole entry, looked up): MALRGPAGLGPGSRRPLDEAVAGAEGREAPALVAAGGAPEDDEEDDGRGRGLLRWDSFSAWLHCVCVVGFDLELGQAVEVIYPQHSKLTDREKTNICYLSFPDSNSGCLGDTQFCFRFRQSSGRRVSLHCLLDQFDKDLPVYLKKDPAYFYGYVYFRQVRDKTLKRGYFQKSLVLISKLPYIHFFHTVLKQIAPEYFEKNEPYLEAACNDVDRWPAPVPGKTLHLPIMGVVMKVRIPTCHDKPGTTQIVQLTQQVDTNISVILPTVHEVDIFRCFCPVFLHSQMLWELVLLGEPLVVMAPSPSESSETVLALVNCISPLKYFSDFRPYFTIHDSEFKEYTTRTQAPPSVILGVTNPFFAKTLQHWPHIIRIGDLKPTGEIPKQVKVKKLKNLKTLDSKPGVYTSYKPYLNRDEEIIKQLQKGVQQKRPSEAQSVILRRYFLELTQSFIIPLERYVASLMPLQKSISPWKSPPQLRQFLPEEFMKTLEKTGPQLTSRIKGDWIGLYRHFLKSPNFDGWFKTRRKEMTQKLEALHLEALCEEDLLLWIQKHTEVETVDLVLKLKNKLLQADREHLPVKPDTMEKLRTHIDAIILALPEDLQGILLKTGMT
inactive: lapatinib -0.077 | pictilisib -0.079 | crizotinib 0.028 | [1] -0.013 | duvelisib -0.022 | gandotinib -0.006 | tozasertib -0.038 | doramapimod 0.054 | bafetinib -0.099 | [2] 0.086 | nilotinib 0.012 | [3] -0.009 | dasatinib 0.053 | [4] 0.017 | [5] 0.095 | quisinostat -0.084 | tipifarnib -0.041 | [6] 0.018 | [7] -0.032 | [8] -0.011

DERA (UniProt Q9Y315)
inactive: lapatinib -0.002 | pictilisib -0.028 | crizotinib -0.015 | duvelisib -0.004 | gandotinib -0.072 | tozasertib -0.028 | doramapimod -0.001 | bafetinib 0.012 | [2] -0.132 | nilotinib 0.037 | [3] -0.027 | dasatinib 0.057 | [4] 0.006 | [5] -0.017 | quisinostat -0.008 | tipifarnib 0.08 | [6] -0.017 | [7] -0.021 | [8] 0
active: [1] 0.732

DARS (UniProt P14868)
inactive: lapatinib 0.002 | pictilisib 0 | crizotinib -0.033 | [1] -0.036 | duvelisib 0 | gandotinib -0.081 | tozasertib 0.011 | doramapimod 0.015 | bafetinib -0.011 | [2] 0.008 | nilotinib 0.01 | [3] -0.004 | dasatinib -0.032 | [4] -0.015 | [5] 0.063 | quisinostat -0.007 | tipifarnib 0.01 | [6] 0.044 | [7] -0.008 | [8] 0.002

DCTN1 (UniProt Q14203)
UniProt Q14203, sequence (Q14203 whole entry, looked up): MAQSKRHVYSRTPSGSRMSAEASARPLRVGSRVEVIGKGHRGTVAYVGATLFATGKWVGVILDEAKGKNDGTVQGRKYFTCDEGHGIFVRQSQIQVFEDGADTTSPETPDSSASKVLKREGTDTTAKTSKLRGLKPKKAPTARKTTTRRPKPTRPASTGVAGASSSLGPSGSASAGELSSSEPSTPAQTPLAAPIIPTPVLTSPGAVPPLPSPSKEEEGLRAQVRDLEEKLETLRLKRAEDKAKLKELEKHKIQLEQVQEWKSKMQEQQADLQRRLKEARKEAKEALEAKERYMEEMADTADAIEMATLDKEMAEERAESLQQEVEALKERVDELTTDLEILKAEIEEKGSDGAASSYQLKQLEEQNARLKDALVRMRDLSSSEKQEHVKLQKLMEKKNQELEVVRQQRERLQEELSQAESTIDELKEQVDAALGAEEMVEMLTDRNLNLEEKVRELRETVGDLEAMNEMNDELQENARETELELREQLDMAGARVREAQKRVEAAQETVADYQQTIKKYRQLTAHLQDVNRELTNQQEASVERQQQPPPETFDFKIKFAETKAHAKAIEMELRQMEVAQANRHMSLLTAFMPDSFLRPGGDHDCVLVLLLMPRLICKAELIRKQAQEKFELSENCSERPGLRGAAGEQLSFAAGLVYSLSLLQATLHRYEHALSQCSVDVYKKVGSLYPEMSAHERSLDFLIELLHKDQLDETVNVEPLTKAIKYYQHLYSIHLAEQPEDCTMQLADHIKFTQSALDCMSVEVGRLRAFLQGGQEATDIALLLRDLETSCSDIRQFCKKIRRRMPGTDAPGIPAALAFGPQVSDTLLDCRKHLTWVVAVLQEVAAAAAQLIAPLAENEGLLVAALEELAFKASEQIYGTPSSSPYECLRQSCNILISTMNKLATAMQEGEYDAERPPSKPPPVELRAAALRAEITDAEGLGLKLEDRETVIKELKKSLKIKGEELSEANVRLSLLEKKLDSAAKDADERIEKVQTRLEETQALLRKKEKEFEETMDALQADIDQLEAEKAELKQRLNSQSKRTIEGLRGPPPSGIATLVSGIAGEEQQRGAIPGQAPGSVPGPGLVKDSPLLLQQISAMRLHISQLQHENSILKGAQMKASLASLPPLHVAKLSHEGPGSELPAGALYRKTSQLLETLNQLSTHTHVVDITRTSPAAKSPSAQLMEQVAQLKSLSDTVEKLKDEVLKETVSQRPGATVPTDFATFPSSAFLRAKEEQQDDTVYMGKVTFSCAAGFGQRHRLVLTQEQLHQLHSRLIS
inactive: lapatinib -0.005 | pictilisib -0.021 | crizotinib -0.005 | [1] 0.027 | duvelisib 0.001 | gandotinib -0.029 | tozasertib -0.002 | doramapimod -0.013 | bafetinib -0.023 | [2] -0.005 | nilotinib 0.008 | [3] -0.005 | dasatinib -0.025 | [4] 0.012 | [5] 0.017 | quisinostat 0.001 | tipifarnib -0.001 | [6] 0.011 | [7] 0.009 | [8] -0.007

DES (UniProt P17661)
UniProt P17661, sequence (P17661 whole entry, looked up): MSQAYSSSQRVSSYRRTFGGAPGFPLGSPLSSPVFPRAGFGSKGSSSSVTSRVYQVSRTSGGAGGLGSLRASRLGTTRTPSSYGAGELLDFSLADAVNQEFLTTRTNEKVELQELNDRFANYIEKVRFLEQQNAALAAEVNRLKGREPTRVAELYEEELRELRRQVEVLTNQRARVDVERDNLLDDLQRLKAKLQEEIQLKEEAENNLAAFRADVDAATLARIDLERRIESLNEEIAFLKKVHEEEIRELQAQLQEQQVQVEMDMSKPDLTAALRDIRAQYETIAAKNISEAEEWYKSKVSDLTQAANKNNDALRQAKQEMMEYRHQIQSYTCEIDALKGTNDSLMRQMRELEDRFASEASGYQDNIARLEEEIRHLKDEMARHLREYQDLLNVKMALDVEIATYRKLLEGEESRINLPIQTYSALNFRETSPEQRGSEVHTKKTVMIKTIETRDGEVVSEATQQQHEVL
inactive: lapatinib -0.079 | pictilisib -0.03 | crizotinib -0.082 | [1] -0.301 | duvelisib 0.098 | gandotinib 0.13 | tozasertib -0.014 | doramapimod 0.047 | bafetinib -0.051 | [2] 0.121 | nilotinib 0.009 | [3] -0.04 | dasatinib -0.024 | [4] 0.004 | [5] -0.057 | quisinostat -0.162 | tipifarnib -0.008 | [6] 0 | [7] 0.041 | [8] 0.034

CKM (UniProt P06732)
UniProt P06732, sequence (P06732 whole entry, looked up): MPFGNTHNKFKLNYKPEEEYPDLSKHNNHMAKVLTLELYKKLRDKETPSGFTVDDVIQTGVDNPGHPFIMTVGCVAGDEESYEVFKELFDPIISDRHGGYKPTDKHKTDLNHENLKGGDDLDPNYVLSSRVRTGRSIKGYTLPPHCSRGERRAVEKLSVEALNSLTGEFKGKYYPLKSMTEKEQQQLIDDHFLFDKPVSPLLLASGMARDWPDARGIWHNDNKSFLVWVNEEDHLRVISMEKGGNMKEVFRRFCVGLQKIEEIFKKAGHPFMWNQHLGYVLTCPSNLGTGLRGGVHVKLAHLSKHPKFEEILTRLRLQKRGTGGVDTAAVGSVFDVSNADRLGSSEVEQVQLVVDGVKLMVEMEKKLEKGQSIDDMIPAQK
active: [1] -0.431
inactive: lapatinib -0.041 | pictilisib -0.035 | crizotinib -0.13 | duvelisib 0.087 | gandotinib 0.096 | tozasertib -0.078 | doramapimod -0.019 | bafetinib -0.023 | [2] 0.113 | nilotinib 0.033 | [3] 0 | dasatinib -0.056 | [4] 0.062 | [5] -0.093 | quisinostat -0.175 | tipifarnib -0.072 | [6] 0.068 | [7] -0.025 | [8] 0.007

CNOT6L (UniProt Q96LI5)
inactive: lapatinib -0.03 | pictilisib -0.042 | crizotinib -0.076 | [1] -0.251 | duvelisib -0.001 | gandotinib 0.065 | tozasertib 0.064 | doramapimod 0.012 | bafetinib -0.1 | [2] 0.114 | nilotinib -0.026 | [3] 0.016 | dasatinib -0.053 | [4] 0.001 | [5] 0.01 | quisinostat -0.054 | tipifarnib -0.047 | [6] 0.055 | [7] -0.024 | [8] 0.003

DDA1 (UniProt Q9BW61)
inactive: lapatinib 0.011 | pictilisib -0.025 | crizotinib 0.025 | [1] -0.013 | duvelisib -0.013 | gandotinib -0.019 | tozasertib -0.037 | doramapimod 0.013 | bafetinib 0.011 | [2] -0.062 | nilotinib 0.003 | [3] 0.008 | dasatinib -0.011 | [4] -0.056 | [5] 0.006 | quisinostat -0.006 | tipifarnib -0.008 | [6] -0.023 | [7] -0.027 | [8] 0.023

COL6A5 (UniProt A8TX70)
active: [1] -0.966 | [2] 0.486
inactive: lapatinib -0.07 | pictilisib -0.035 | crizotinib -0.197 | duvelisib 0.013 | gandotinib 0.295 | tozasertib -0.099 | doramapimod 0.053 | bafetinib -0.13 | nilotinib 0.134 | [3] 0.009 | dasatinib -0.11 | [4] -0.185 | [5] -0.038 | quisinostat -0.377 | tipifarnib -0.236 | [6] 0.017 | [7] 0.051 | [8] -0.014

CSPP1 (UniProt Q1MSJ5)
UniProt Q1MSJ5, sequence (Q1MSJ5 whole entry, looked up): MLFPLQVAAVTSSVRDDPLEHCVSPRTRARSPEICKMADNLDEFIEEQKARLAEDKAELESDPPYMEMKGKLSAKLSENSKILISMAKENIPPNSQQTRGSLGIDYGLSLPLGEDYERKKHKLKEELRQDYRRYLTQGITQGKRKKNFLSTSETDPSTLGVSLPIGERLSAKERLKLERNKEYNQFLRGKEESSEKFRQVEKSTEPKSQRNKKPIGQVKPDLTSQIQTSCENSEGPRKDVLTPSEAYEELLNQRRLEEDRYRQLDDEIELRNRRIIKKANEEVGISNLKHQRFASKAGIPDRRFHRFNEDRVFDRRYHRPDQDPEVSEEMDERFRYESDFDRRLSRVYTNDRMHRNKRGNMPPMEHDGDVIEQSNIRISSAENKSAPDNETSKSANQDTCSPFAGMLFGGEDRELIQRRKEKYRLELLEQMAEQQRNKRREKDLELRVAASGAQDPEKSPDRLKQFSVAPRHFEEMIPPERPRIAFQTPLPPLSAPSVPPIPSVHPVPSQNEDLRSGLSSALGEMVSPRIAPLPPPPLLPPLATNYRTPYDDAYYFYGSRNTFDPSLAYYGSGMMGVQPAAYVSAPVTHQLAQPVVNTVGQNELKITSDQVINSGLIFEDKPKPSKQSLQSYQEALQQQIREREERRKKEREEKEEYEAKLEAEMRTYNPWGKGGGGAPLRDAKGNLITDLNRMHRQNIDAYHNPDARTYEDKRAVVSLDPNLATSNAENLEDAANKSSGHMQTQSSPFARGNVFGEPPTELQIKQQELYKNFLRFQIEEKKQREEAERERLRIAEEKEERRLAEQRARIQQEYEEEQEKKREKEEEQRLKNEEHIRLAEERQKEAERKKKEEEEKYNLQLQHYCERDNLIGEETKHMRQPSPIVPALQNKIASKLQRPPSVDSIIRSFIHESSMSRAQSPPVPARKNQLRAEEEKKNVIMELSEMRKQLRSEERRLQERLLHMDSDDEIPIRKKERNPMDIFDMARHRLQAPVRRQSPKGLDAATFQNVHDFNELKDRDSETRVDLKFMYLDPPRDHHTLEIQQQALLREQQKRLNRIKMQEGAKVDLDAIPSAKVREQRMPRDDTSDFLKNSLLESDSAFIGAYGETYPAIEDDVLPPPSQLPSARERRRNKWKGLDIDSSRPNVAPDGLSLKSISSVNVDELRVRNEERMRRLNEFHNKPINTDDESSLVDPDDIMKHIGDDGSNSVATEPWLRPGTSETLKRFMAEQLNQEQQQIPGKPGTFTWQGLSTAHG
inactive: lapatinib -0.103 | pictilisib -0.176 | crizotinib 0.013 | [1] 0.031 | duvelisib -0.089 | gandotinib 0.056 | tozasertib -0.04 | doramapimod 0.018 | bafetinib -0.013 | [2] -0.002 | nilotinib -0.105 | [3] -0.014 | dasatinib 0.046 | [4] 0.011 | [5] -0.062 | quisinostat 0.026 | tipifarnib 0.078 | [6] 0.015 | [7] -0.227 | [8] 0.011

COPZ1 isoform 4 (UniProt P61923)
inactive: lapatinib 0.161 | pictilisib 0.062 | crizotinib 0.09 | [1] 0.083 | duvelisib -0.022 | gandotinib -0.066 | tozasertib 0.028 | doramapimod -0.044 | bafetinib -0.048 | [2] -0.088 | nilotinib 0.012 | [3] 0 | dasatinib 0.015 | [4] 0.088 | [5] 0.023 | quisinostat 0.289 | tipifarnib 0.002 | [6] -0.029 | [7] -0.103 | [8] 0.037

DPM1 (UniProt O60762)
UniProt O60762, sequence (O60762 whole entry, looked up): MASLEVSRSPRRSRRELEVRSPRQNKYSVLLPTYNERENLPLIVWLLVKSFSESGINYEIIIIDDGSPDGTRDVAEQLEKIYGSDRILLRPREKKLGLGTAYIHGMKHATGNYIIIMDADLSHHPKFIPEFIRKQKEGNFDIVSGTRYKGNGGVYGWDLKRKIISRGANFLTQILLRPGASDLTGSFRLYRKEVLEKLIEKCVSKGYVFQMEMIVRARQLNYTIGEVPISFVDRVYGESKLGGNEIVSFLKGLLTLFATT
inactive: lapatinib -0.003 | pictilisib 0.009 | crizotinib 0.009 | [1] 0.028 | duvelisib -0.018 | gandotinib -0.097 | tozasertib -0.014 | doramapimod -0.046 | bafetinib -0.061 | [2] 0.061 | nilotinib 0.013 | [3] 0.019 | dasatinib 0.028 | [4] -0.014 | [5] 0.044 | quisinostat 0.057 | tipifarnib 0.03 | [6] 0.038 | [7] 0.019 | [8] -0.057

DDX39A (UniProt O00148)
inactive: lapatinib -0.004 | pictilisib 0.021 | crizotinib 0.006 | [1] -0.022 | duvelisib 0.004 | gandotinib -0.104 | tozasertib -0.008 | doramapimod -0.046 | bafetinib -0.004 | [2] 0.093 | nilotinib -0.002 | [3] 0.02 | dasatinib 0.001 | [4] 0.007 | [5] 0.06 | quisinostat -0.018 | tipifarnib -0.053 | [6] 0.075 | [7] 0.036 | [8] -0.013

CSTB (UniProt P04080)
inactive: lapatinib 0.05 | pictilisib 0.003 | crizotinib -0.059 | [1] -0.235 | duvelisib 0.025 | gandotinib 0.147 | tozasertib -0.01 | doramapimod 0.107 | bafetinib 0.012 | [2] 0.104 | nilotinib 0.057 | [3] 0.009 | dasatinib -0.017 | [4] 0.079 | [5] -0.022 | quisinostat -0.206 | tipifarnib -0.008 | [6] -0.004 | [7] -0.055 | [8] -0.005

COG6 (UniProt Q9Y2V7)
inactive: lapatinib 0.012 | pictilisib -0.019 | crizotinib -0.104 | [1] -0.137 | duvelisib 0.014 | gandotinib -0.115 | tozasertib -0.011 | doramapimod 0.037 | bafetinib -0.071 | [2] 0.142 | nilotinib 0.004 | [3] 0.038 | dasatinib -0.085 | [4] -0.041 | [5] -0.005 | quisinostat -0.068 | tipifarnib -0.045 | [6] -0.016 | [7] -0.008 | [8] -0.06
